# High-throughput results as filed in PubChem.
# Most compounds without a hit are left out; they make up all but 12% or so of the library.
# PLK1 PBD inh: inhibitors of human PLK1 polo-box domain binding; P53350; Plk1 PBD binding of FITC phosphopeptide, fluorescence polarization; Potency, µM, actives largely listed as inhibitors; 360,000 compounds, 2.8% hits; note: series mostly up to about 57 µM; nearly all actives have a fitted effect of over 65% in size
# HP1b binding inh: inhibitors of HP1-beta chromodomain binding to methylated histone tails | P83916 | AlphaScreen HP1-beta / biotin-H3K9me3 peptide binding | Potency, µM (titrated, usually from 114 µM), actives largely listed as inhibitors | 390,000 compounds, 0.56% hits; note: nearly all actives have a fitted effect of over 70% in size
#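 HP1-beta protein (50 nM final) preincubated 30 min at room temperature with biotinylated H3(1-18)K9me3 peptide (50 nM) in PBS pH 7.4, 0.01% Tween-20, then compound added for 30 min. AlphaScreen streptavidin donor/nickel chelate acceptor beads (10 ug/mL final), 30 min dark, luminescence read.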
# G9a inh: inhibitors of human histone lysine methyltransferase G9a. AID 504332. 350,000 compounds, 8.8% hits. G9a H3K9 monomethylation, AlphaScreen, 2 h. Potency, µM (top dose mostly 102 µM), actives largely listed as inhibitors; note: nearly all actives have a fitted effect of over 75% in size
#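 G9a (20 nM) preincubated 15 min RT with compounds, then 500 nM biotinylated H3K9 peptide and 20 uM SAM added; 2 h RT reaction. Monomethyl-H3K9 product detected by AlphaScreen with anti-H3K9me1 antibody, streptavidin donor and anti-rabbit IgG acceptor beads.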
# PI5P4K alpha inh: inhibitors of human PI5P4K alpha | max response, % | PI5P4Kalpha enzyme, ADP-Glo luminescence, 60 min; stronger effect = lower value | 330,000 compounds, 1.2% hits; active = max response of -50% or lower; inconclusive = between -30% and -50%; inactive = -30% or higher; note: value at the top dose of about 77 µM
# Target sequence (P48426 whole entry, looked up): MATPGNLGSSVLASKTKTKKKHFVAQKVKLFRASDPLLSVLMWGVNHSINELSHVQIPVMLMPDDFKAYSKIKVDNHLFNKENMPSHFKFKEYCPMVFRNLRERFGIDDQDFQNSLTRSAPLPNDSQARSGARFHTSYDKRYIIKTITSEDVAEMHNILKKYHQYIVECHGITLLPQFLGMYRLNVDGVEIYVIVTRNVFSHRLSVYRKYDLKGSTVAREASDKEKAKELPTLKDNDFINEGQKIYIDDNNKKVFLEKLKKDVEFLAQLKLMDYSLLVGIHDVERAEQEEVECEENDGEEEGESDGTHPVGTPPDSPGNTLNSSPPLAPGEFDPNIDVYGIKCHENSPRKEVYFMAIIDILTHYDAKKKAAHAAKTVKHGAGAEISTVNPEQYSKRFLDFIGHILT
#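 Single end-point luminescence (ADP-Glo) quantified ADP from PI5P4Kalpha turnover; ATP 5 microM final, 1 h at RT, 0.1% CHAPS and 0.28 mM EGTA in HEPES pH 7.4.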
# BAZ2B inh: BAZ2B (human) inhibition; AlphaScreen BAZ2B-H3K14Ac peptide displacement; 360,000 compounds, 4.4% hits; AID 504333; Potency, µM (top dose mostly 114 µM), usual class: inhibitors; Q9UIF8; note: nearly all actives have a fitted effect of over 60% in size
#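 AlphaScreen displacement: compounds (up to 110uM) incubated 30 min at room temperature with a preformed 50 nM BAZ2B/50 nM biotinylated H3K14Ac peptide complex in PBS pH 7.4 with Tween-20. Donor and acceptor beads at 10 ug/mL final added, 20 min light-protected before reading.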
# JMJD2A Tudor inh: blocks the human JMJD2A Tudor domain. O75164. AlphaScreen JMJD2A-Tudor / H3K4me3 peptide binding. Potency, µM (titrated, usually from 114 µM), most hits filed as inhibitors. 390,000 compounds, 4.4% hits. AID 504339; note: nearly all actives have a fitted effect of over 50% in size
# A number is an active result; 0 = inactive; ? = inconclusive; - = no result given; [ ] = another dose, or the depositor's remark. Unless noted, calls come from the whole dose curve; as a rule, active = well fitted curve in the direction sought with a large enough effect; inconclusive = small, poorly fitted or top-dose-only effect, or another doubt; inactive = no such curve, though single readings can be large; an effect the other way counts as inactive or inconclusive.
SMILES,PLK1 PBD inh,HP1b binding inh,G9a inh,PI5P4K alpha inh,BAZ2B inh,JMJD2A Tudor inh
Cn1c2cc(B(O)O)sc2c2cnn(Cc3ccc(F)cc3F)c(=O)c21,-,-,0[12.7 µM],-,0,-
CCN(CCCNC(=O)c1c(C)cc(=O)oc1C)c1cccc(C)c1,0,0,13µM,-,?,?
Cc1ccc2nc(COc3cccc(NC(=O)COc4ccc(F)cc4)c3)cc(=O)n2c1,-,0,0,-,0,0
Cc1nnc(C)n1/N=C/C=C/c1ccccc1,0,0,0,0,0,0
Cc1cccc(Cn2c(=O)n(CCCCC(=O)NCc3ccc4c(c3)OCO4)c(=O)c3ccccc32)c1,-,0,0,-,0,0
O=C(c1ccccc1)[C@@H]1[C@@H](C(=O)c2ccc(F)cc2)[C@@]2(C(=O)Nc3ccccc32)[C@H]2c3ccccc3C=CN12,0,0,13µM,0,0,0
CCOc1ccc(S(=O)(=O)N(CC)CC(=O)NCc2ccncc2)cc1,0,0,0,0,0,0
O=C(O)c1ccc(CSc2nnc(-c3ccncc3)n2-c2ccc(Br)cc2)cc1,0,0,0[12.7 µM],0,0,0
O=C(C[n+]1ccccc1)Nc1ccccc1Br,0,0,0.32µM,0,25µM,0
S=C(c1ccc(-c2ccccc2Cl)o1)N1CCCCC1,0,?,?,0,?,?
Cc1ccc(-c2nnc(Nc3cccc(C(F)(F)F)c3)c3ccccc23)cc1S(=O)(=O)N1CCOCC1,-,0,0,-,0,0
COc1ccc2nc(NC(=O)c3ccc(-c4cccc([N+](=O)[O-])c4)o3)sc2c1,-,-,?,-,79.4µM,-
COc1ccc(S(=O)(=O)N2CCN(CC(=O)NC3CCCC3)CC2)cc1,0,0,?,0,0,0
N#Cc1cc(Sc2ccccn2)c(Sc2ccccn2)cc1C#N,?,0,31.6µM,-,0,0
CCCc1[nH][nH]c(=O)c1C(c1cccc(Cl)c1)C(C#N)C#N (stereo not drawn),11µM,0,79µM,?,?,0
CC(=O)NS(=O)(=O)c1cccnc1Nc1ccc(Cl)cc1,11µM,0,0,?,0,0[11.4 µM]
CC1=NOC(=O)/C1=C/c1ccc(O)c(Cl)c1,?,0,50µM,0,50µM,0
COc1ccc(N=C2NC(=O)/C(=C/c3ccc(O)c(OC)c3)S2)cc1,0,0,?,-62,?,0
COCCNCC#CCOc1ccc(OC)cc1,0,?,?,-,50µM,7.9µM
Cc1ccc2c(COC(=O)CNC(=O)c3ccco3)cc(=O)oc2c1C,0,0,-,0,-,0
COC(=O)/C=C1\S/C(=N/N=C/c2ccco2)NC1=O,0,0,0,0,?,0
CCc1ccc(OCC(=O)N(Cc2ccco2)Cc2ccco2)cc1,-,0,0,-,0,0
S=C(N/N=C/c1ccc(Br)cc1)N1CCCCC1,0,0,0,0,7.94µM,?
CCn1c(=S)[nH]c2c(=O)n(C)c(=O)n(C)c21,0,?,-,-69,-,5µM
Cc1cc(C)n2cc(CSc3ccc(Br)cc3)nc2n1,0,0,0,0,?,0
SMILES,PLK1 PBD inh,HP1b binding inh,G9a inh,PI5P4K alpha inh,BAZ2B inh,JMJD2A Tudor inh
CCOC(=O)c1c(NC(=S)NC)sc2c1CC(C)(C)SC2,24µM,0,?,?,0,0
CC(OC(=O)CCC(=O)c1ccc(Cl)s1)C(=O)NC1(C#N)CCCCC1 (stereo not drawn),0,0,0[12.7 µM],0,0,0
Nc1c(C(=O)Nn2cnnc2)cc([N+](=O)[O-])cc1[N+](=O)[O-],-,-,50µM,-,0,-
CN/N=C(\Cc1nc2ccccc2[nH]1)c1ccc([N+](=O)[O-])cc1,0,0,?,0,?,?
CCOC(=O)N1CCC(N2CCN(S(=O)(=O)CC)CC2)CC1,0,?,?,-,0,4.5µM
Cn1c(=O)n(C)c2cc(NS(=O)(=O)c3ccc(Cl)cc3)c(NCc3ccccc3)cc21,-,0,16µM,-,0,?
